Screens: PubChem, National Center for Advancing Translational Sciences (NCATS)
LASV entry inh = Lassa virus entry inhibition; actives 1.2% (n = 300,000); Potency, µM (series often up to 37.9 µM), for inactives: at the highest dose activity change, negative = inhibition, usual class: inhibitors; Lassa virus pseudotype entry inhibition, cell reporter; calls by dose curve; tested in HEK293 cells; further: potency means the concentration at half of the fitted maximal effect; on the % scale 0 is the no-effect control and ±100 the full control effect; nearly all actives have a fitted effect of over 50% in size
Marburg entry inh = blocks Marburg virus binding to or entry into cells | Marburg virus pseudotyped entry inhibition, cell reporter | AID 540276 | Potency, µM (highest dose often 37.8 µM), inactives show top-dose activity change, negative = inhibition, actives largely listed as inhibitors | actives 1.8% (n = 300,000); calls by dose curve; tested in HEK293 cells; further: potency means the concentration at half of the fitted maximal effect; on the % scale 0 is the no-effect control and ±100 the full control effect
SARS PLP yeast = inhibitors of SARS-CoV papain-like protease in yeast; S. cerevisiae expressing SARS-CoV PLpro, growth rescue; Potency, µM (series often up to 32.9 µM), for inactives: at the highest dose activity, positive = growth rescue, actives largely listed as activators; actives 0.19% (n = 330,000); calls by dose curve; further: potency means the concentration at half of the fitted maximal effect; 0% is about no effect; nearly all actives have a fitted effect of over 55% in size
HCV inhibitor = blocks hepatitis C virus; actives 3.4% (n = 340,000); Potency, µM (doses to about 41.8 µM), without a hit: top-dose activity change, negative = inhibition, most hits filed as inhibitors; Huh7.5.1 HCVcc-Cre infection, luciferase reporter, 44 h; active means well fitted inhibition curve with a large enough effect; inconclusive means small, poorly fitted or top-dose-only effect, or another doubt; inactive means no such curve, though single readings can be large or run the other way; further: potency means the concentration at half of the fitted maximal effect; on the % scale 0 is the no-effect control and ±100 the full control effect
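Antiviral activity was scored by luciferase reporter output from cells infected with HCVcc-Cre (~0.5 moi) in presence of compound, 44 h infection period, cells seeded 1,000/well 4 h prior.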
FMDV antiviral = blocks foot and mouth disease virus; AID 1159524; FMDV antiviral cell-based qHTS; actives 1.2% (n = 410,000); Potency, µM (titrated, usually from 57.9 µM), inactives show at the highest dose activity change, negative = inhibition, hits mostly inhibitors; calls by dose curve; tested in HEK293T cells; further: read-out not given here; potency means the concentration at half of the fitted maximal effect; on the % scale 0 is the no-effect control and ±100 the full control effect; nearly all actives have a fitted effect of over 45% in size
HCMV antiviral = inhibitors of human cytomegalovirus | HFF cells, HCMV-luciferase reporter, 72 h; active compounds read low | activity change, negative = inhibition, % at 57.5 µM | actives 4.5% (n = 410,000) | AID 1259415; in the data active means activity change below about -60%; inconclusive means no clear call, values can overlap the other calls; inactive means above about -39%; further: on the % scale 0 is the no-effect control and ±100 the full control effect
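HFF cells seeded 16 h at 37C, treated with compounds, infected with luciferase-reporter HCMV at MOI 1 PFU/cell; luciferase read at 72 h post infection, normalized to buffer-only and Salinomycin controls.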
Numbers without * were called inactive; i = inactive; ? = inconclusive; · = no result shown; [ ] = another dose, or the depositor's remark. An excerpt weighted towards active compounds, which were near 8% of everything screened.

SMILES	LASV entry inh	Marburg entry inh	SARS PLP yeast	HCV inhibitor	FMDV antiviral	HCMV antiviral
Cc1ccn2c(Nc3ccc(F)cc3)c(-c3ccccn3)nc2c1	0.0%[46.1 µM]	4.8%[46.1 µM]	·	·	-13.8%	-9.9
CCCCCN(C(=O)CCC(=O)OCc1ccc(Cl)cc1Cl)c1c(N)n(CCCC)c(=O)[nH]c1=O	?	2.51µM*	-2.5%	?	-27.7%	-9.3
O=C(Oc1ccc(Br)cc1C(=O)/C=C/c1ccccc1F)c1ccco1	?	?	·	10µM*	?	-77.6*
COc1ccc(N2CCN(C(=O)c3cccc(-n4c(C)nc5cccnc54)c3)CC2)cc1	5.3%[46.1 µM]	·	·	·	?	0.0
O=C(O)c1ccc(/C=C/C(=O)c2ccc3c(c2)OCCCO3)cc1	?	?	-4.0%	1.0%	10µM*	i
COc1cccc2c3c(c(C)nc12)CC(CO)O3 (stereo unspecified)	·	·	·	·	-14.5%	·
Cc1csc2nc(COC(=O)c3ccc(NC(=O)c4ccccc4Br)cc3)cc(=O)n12	?	·	·	·	-2.9%	-72.4*
CCn1c2ccccc2c2cc(NC(=O)c3ccco3)ccc21	?	-13.8%	-8.6%	3.16µM*	·	-69.3*
CC(=O)Nc1ccc(NC(=O)CSc2nnc(NC(=O)c3ccccc3F)s2)cc1	·	·	·	·	0.0%	38.3
O=C(/C=C/c1cccc(F)c1)NC1CCN(Cc2ccccc2)CC1	5.3%	-2.3%[46.1 µM]	1.5%	-22.7%	-15.7%	-63.4*
CCCn1cc(S(=O)(=O)c2ccccc2)c(=O)c2cc(CC)ccc21	?	-0.9%[46.1 µM]	-1.1%	-29.0%	2.3%	?
COc1cc(CCCN2CCNC[C@@H]2Cc2ccc(O)cc2)cc(OC)c1OC	·	·	-3.0%	49.4%	-1.7%	53.4
O=C(COc1ccc(Br)cc1)Nc1ccccc1C(=O)N1CCOCC1	2.8%	9.3%	0.7%	·	-29.3%	-8.4
COc1cc2oc3ccccc3c2cc1N(CC(=O)N1CCCCC1)S(=O)(=O)c1ccc(C)cc1	?	14.1µM*	·	?	49.2%	11.2
CC(C)OCCCn1c(=O)c2ccccc2n2c(CCC(=O)N3CCN(c4ccccn4)CC3)nnc12	·	·	1.4%	?	-21.1%	-32.3
CCN(CC)c1ccc(/C=C2/SC(=O)N(C(C)C)C2=O)o1	?	?	-88.5%	?	10.6%	-86.0*
CCc1ccc(S(=O)(=O)Nc2cccc(-c3ccc(N4CCCCC4)nn3)c2)s1	?	·	·	·	36.6%	5.0
CCN(CC)S(=O)(=O)c1cc(NC(=O)c2ccc3c(c2)NC(=O)C(C)S3)ccc1C (stereo unspecified)	·	·	-2.9%	3.98µM*	25.1µM*	-79.6*
Cc1cc(C)nc(N/N=C/c2c[nH]c3ccccc23)n1	0.5%[46.1 µM]	-17.5%[46.1 µM]	-10.3%	4.3%	8.2%	23.9
CCc1ccccc1NC(=O)c1cc2nc(-c3ccc(Br)cc3)cc(C(F)(F)F)n2n1	7.0%[46.1 µM]	·	·	·	-6.4%	12.4
COc1ccc(Cn2c(C(=O)O)c(CNCc3ccc(C)o3)c3ccc(C)cc32)cc1	?	·	·	·	-1.3%	-37.8
CN1CCc2c(OCC(=O)N3N=C(c4cccs4)CC3c3ccc(F)cc3)cccc2C1=O (stereo unspecified)	-12.5%	?	-2.7%	4.4%	?	-88.6*
COc1ccc(C)cc1N(C)C(=O)c1c2c(nc3ccccc13)C(=O)N(C1CCCCC1)C2	3.3%[46.1 µM]	·	·	·	-25.1%	-25.0
Cn1cccc1C(=O)N1CCC2(CCCN(C(=O)Nc3ccccc3)C2)CC1	·	·	·	·	5.1%	·
CCOC(=O)C1CCCN(C(=O)c2ccc(S(=O)(=O)NCc3ccco3)cc2)C1 (stereo unspecified)	1.4%	-28.7%	-13.3%	6.4%	-22.3%	-15.8
CCCc1nc2oc3c(Cl)ncnc3c2c2c1CCCC2	3.8%	-2.6%[46.1 µM]	-1.0%	-20.9%	14.1µM*	10.7
Nc1nnc2c(n1)[nH]c1ccccc12	-0.1%[46.1 µM]	21.1%[46.1 µM]	·	·	-10.6%	-6.1
COc1ccc(NC(=O)c2cc3ccc(O)cc3o/c2=N\O)cc1	?	?	0.5%	22.4µM*	?	196.2
